What all share (conditions): mRNA level, 48 h; actives raise or lower the signal
Read-out in assay [1]: Cyclin Dependent Kinase Inhibitor 1A (CDKN1A), CDKN1A (gene 1026)
Nature of the assay: LTEA_HepaRG_CDKN1A: Life Technologies and Expression Analysis (LTEA) Assay for Cyclin Dependent Kinase Inhibitor 1A (CDKN1A) using HepaRG (AID 2283450). In short, it runs like this: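 Differentiated HepaRG cells in serum-free induction medium, exposed 48 h in duplicate to eight half-log concentrations up to 100 uM in 0.5% DMSO. mRNA measured by TaqMan qRT-PCR, normalized to ACTB, GAPDH, POLR2A; bidirectional fit versus DMSO.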

Read-out in assay [2]: Cyclin D1 (CCND1), CCND1 (gene 595)
Nature of the assay: LTEA_HepaRG_CCND1: Life Technologies and Expression Analysis (LTEA) Assay for Cyclin D1 (CCND1) using HepaRG (AID 2283451).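 As to AC50: TaqMan qRT-PCR transcript level normalised to ACTB GAPDH and POLR2A housekeeping genes.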 The method, boiled down:
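Differentiated HepaRG cells exposed 48 h in serum-free induction medium to eight half-log concentrations from 100 uM top, 0.5% DMSO, duplicates. CCND1 mRNA measured by Fluidigm TaqMan qRT-PCR, normalised to ACTB, GAPDH, POLR2A; bidirectional fit.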

Read-out in assay [3]: catalase (CAT), CAT (gene 847)
Nature of the assay: LTEA_HepaRG_CAT: Life Technologies and Expression Analysis (LTEA) Assay for catalase (CAT) using HepaRG (AID 2283452).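 As to AC50: TaqMan qRT-PCR signal normalized to ACTB GAPDH and POLR2A housekeeping genes.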 The method, boiled down:
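Differentiated HepaRG cells in serum-free induction medium were dosed 48 h in duplicate, eight half-log concentrations from 100 uM in 0.5% DMSO. Transcript measured by TaqMan qRT-PCR, normalised to ACTB/GAPDH/POLR2A, fitted bidirectionally against DMSO.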

Read-out in assay [4]: flavin-containing dimethylaniline monooxygenases 3 (FMO3), FMO3 (gene 2328)
Nature of the assay: LTEA_HepaRG_FMO3: Life Technologies and Expression Analysis (LTEA) Assay for flavin-containing dimethylaniline monooxygenases 3 (FMO3) using HepaRG (AID 2283453).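 As to AC50: FMO3 transcript by TaqMan qRT-PCR normalized to ACTB GAPDH and POLR2A.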 The method, boiled down:
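HepaRG, 48 h exposure, 8-pt half-log series from 100 uM, 0.5% DMSO vehicle, duplicates; FMO3 transcript by Fluidigm TaqMan qRT-PCR, housekeeping-normalized; gain/loss fit vs DMSO.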

Read-out in assay [5]: Cytochrome P450 (CYP1A1), CYP1A1 (gene 1543)
Nature of the assay: LTEA_HepaRG_CYP1A1: Life Technologies and Expression Analysis (LTEA) Assay for Cytochrome P450 (CYP1A1) using HepaRG (AID 2283454). In short, it runs like this:
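Differentiated human HepaRG cells, after 48 h plating, exposed in duplicate for 48 h in serum-free induction medium to 8 half-log concentrations up to 100 uM in 0.5% DMSO. CYP1A1 mRNA by qRT-PCR, normalized to ACTB/GAPDH/POLR2A; bidirectional fit versus DMSO.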

Read-out in assay [6]: CFLAR gene, CFLAR (gene 8837)
Nature of the assay: LTEA_HepaRG_CFLAR: Life Technologies and Expression Analysis (LTEA) Assay for CFLAR gene using HepaRG (AID 2283455). The method, boiled down:
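HepaRG cells were plated for 48 h, switched to serum-free induction medium, then exposed in duplicate for 48 h to 8 concentrations (top 100 uM, half-log steps, 0.5% DMSO). CFLAR mRNA was measured by qRT-PCR, normalized to ACTB, GAPDH and POLR2A.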

Read-out in assay [7]: Forkhead box O1 (FOXO1), FOXO1 (gene 2308)
Nature of the assay: LTEA_HepaRG_FOXO1: Life Technologies and Expression Analysis (LTEA) Assay for Forkhead box O1 (FOXO1) using HepaRG (AID 2283456). The method, boiled down:
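Differentiated human HepaRG cells in serum-free induction medium were exposed in duplicate for 48 h to eight half-log concentrations (top 100 uM, 0.5% DMSO). FOXO1 mRNA was measured by TaqMan qRT-PCR, normalised to ACTB, GAPDH and POLR2A, and fitted bidirectionally against DMSO.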

Read-out in assay [8]: growth arrest and DNA damage 45 (GADD45A), GADD45A (gene 1647)
Nature of the assay: LTEA_HepaRG_GADD45A: Life Technologies and Expression Analysis (LTEA) Assay for growth arrest and DNA damage 45 (GADD45A) using HepaRG (AID 2283458). The method, boiled down:
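Differentiated HepaRG cells were exposed in duplicate for 48 h in serum-free induction medium to 8-point half-log concentrations up to 100 uM in 0.5% DMSO. GADD45A mRNA was measured by TaqMan qRT-PCR, normalized to ACTB, GAPDH and POLR2A, with bidirectional fitting versus DMSO.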

Read-out in assay [9]: Forkhead box O3 (FOXO3), FOXO3 (gene 2309)
Nature of the assay: LTEA_HepaRG_FOXO3: Life Technologies and Expression Analysis (LTEA) Assay for Forkhead box O3 (FOXO3) using HepaRG (AID 2283459). In short, it runs like this:
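Differentiated human HepaRG cells in serum-free induction medium were exposed in duplicate for 48 h to eight half-log concentrations up to 100 uM in 0.5% DMSO. FOXO3 mRNA was quantified by qRT-PCR, normalized to ACTB, GAPDH and POLR2A, with bidirectional fitting versus DMSO.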

Read-out in assay [10]: ABC Transporter (ABCB1), ABCB1 (gene 5243)
Nature of the assay: LTEA_HepaRG_ABCB1: Life Technologies and Expression Analysis (LTEA) Assay for ABC Transporter (ABCB1) using HepaRG (AID 2283460). The method, boiled down:
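Differentiated human HepaRG cells, plated 48 h then switched to serum-free induction medium, were exposed in duplicate to eight half-log concentrations up to 100 uM in 0.5% DMSO for 48 h. ABCB1 mRNA was measured by TaqMan qRT-PCR, normalized to ACTB/GAPDH/POLR2A.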

Read-out in assay [11]: growth arrest and DNA damage 45 (GADD45B), GADD45B (gene 4616)
Nature of the assay: LTEA_HepaRG_GADD45B: Life Technologies and Expression Analysis (LTEA) Assay for growth arrest and DNA damage 45 (GADD45B) using HepaRG (AID 2283461). In short, it runs like this: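 Differentiated human HepaRG cells in serum-free induction medium exposed 48 h in duplicate to eight concentrations, top 100 uM, half-log steps, 0.5% DMSO. GADD45B mRNA by TaqMan qRT-PCR, normalized to ACTB, GAPDH, POLR2A; bidirectional fit versus DMSO.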

Read-out in assay [12]: ABC Transporter (ABCC3), ABCC3 (gene 8714)
Nature of the assay: LTEA_HepaRG_ABCC3: Life Technologies and Expression Analysis (LTEA) Assay for ABC Transporter (ABCC3) using HepaRG (AID 2283462). In short, it runs like this:
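Differentiated human HepaRG cells exposed 48 h in serum-free induction medium, 0.5% DMSO vehicle, 8-point half-log series to 100 uM in duplicate. ABCC3 mRNA by qRT-PCR, normalised to ACTB, GAPDH, POLR2A; bidirectional fit vs DMSO.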

Read-out in assay [13]: ABC Transporter (ABCB11), ABCB11 (gene 8647)
Nature of the assay: LTEA_HepaRG_ABCB11: Life Technologies and Expression Analysis (LTEA) Assay for ABC Transporter (ABCB11) using HepaRG (AID 2283463). The method, boiled down:
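Differentiated human HepaRG cells were exposed for 48 h in serum-free induction medium to eight half-log concentrations up to 100 uM in 0.5% DMSO. ABCB11 mRNA was quantified by qRT-PCR, normalized to ACTB, GAPDH and POLR2A, and fitted bidirectionally versus DMSO.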

Read-out in assay [14]: ABC Transporter (ABCC2), ABCC2 (gene 1244)
Nature of the assay: LTEA_HepaRG_ABCC2: Life Technologies and Expression Analysis (LTEA) Assay for ABC Transporter (ABCC2) using HepaRG (AID 2283464). The method, boiled down: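 Differentiated HepaRG cells in serum-free induction medium exposed 48 h to eight half-log concentrations up to 100 uM, 0.5% DMSO, in duplicate. ABCC2 mRNA measured by qRT-PCR (TaqMan, Fluidigm), normalized to ACTB, GAPDH and POLR2A. Fitted in both directions against DMSO.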

Read-out in assay [15]: Broad substrate specificity ATP-binding cassette transporter ABCG2 (Homo sapiens) (UniProt Q9UNQ0)
Nature of the assay: LTEA_HepaRG_ABCG2: Life Technologies and Expression Analysis (LTEA) Assay for ABC Transporter (ABCG2) using HepaRG (AID 2283465). The method, boiled down:
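Differentiated HepaRG cells in serum-free induction medium were exposed for 48 h, in duplicate, to eight half-log concentrations up to 100 uM in 0.5% DMSO. ABCG2 mRNA was measured by TaqMan qRT-PCR, normalized to ACTB, GAPDH and POLR2A, and fitted bidirectionally versus DMSO.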

Read-out in assay [16]: ATP-citrate lyase (ACLY), ACLY (gene 47)
Nature of the assay: LTEA_HepaRG_ACLY: Life Technologies and Expression Analysis (LTEA) Assay for ATP-citrate lyase (ACLY) using HepaRG (AID 2283466). The method, boiled down: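 Differentiated human HepaRG cells in serum-free induction medium exposed 48 h, in duplicate, to eight half-log concentrations from 100 uM top in 0.5% DMSO; ACLY mRNA measured by qRT-PCR, normalized to ACTB, GAPDH, POLR2A, fitted bidirectionally versus DMSO.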

Read-out in assay [17]: Peroxisomal acyl-coenzyme A oxidase 1 (ACOX1) gene, ACOX1 (gene 51)
Nature of the assay: LTEA_HepaRG_ACOX1: Life Technologies and Expression Analysis (LTEA) Assay for Peroxisomal acyl-coenzyme A oxidase 1 (ACOX1) gene using HepaRG (AID 2283467). In short, it runs like this:
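Differentiated human HepaRG cells were exposed in duplicate for 48 h in serum-free induction medium to eight half-log concentrations up to 100 uM in 0.5% DMSO. ACOX1 mRNA was then quantified by TaqMan qRT-PCR, normalized to ACTB, GAPDH and POLR2A.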

Read-out in assay [18]: Bcl-2 (BAD) gene, BAD (gene 572)
Nature of the assay: LTEA_HepaRG_BAD: Life Technologies and Expression Analysis (LTEA) Assay for Bcl-2 (BAD) gene using HepaRG (AID 2283469). In short, it runs like this:
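Differentiated human HepaRG cells in serum-free induction medium were exposed in duplicate for 48 h to eight concentrations (top 100 uM, half-log steps, 0.5% DMSO). BAD mRNA was quantified by qRT-PCR normalised to ACTB, GAPDH and POLR2A, with bidirectional fitting versus DMSO.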

Read-out in assay [19]: Alkaline Phosphatase, Placental (ALPP) gene, ALPP (gene 250)
Nature of the assay: LTEA_HepaRG_ALPP: Life Technologies and Expression Analysis (LTEA) Assay for Alkaline Phosphatase, Placental (ALPP) gene using HepaRG (AID 2283468). The method, boiled down:
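HepaRG cells plated 48 h, then exposed in duplicate for 48 h in serum-free induction medium to 8-point half-log series from 100 uM in 0.5% DMSO. ALPP mRNA by TaqMan qRT-PCR, normalized to ACTB/GAPDH/POLR2A; bidirectional fit versus DMSO.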

Calls of active or inactive are those of the source. The calls were made as follows: active = hit-call score of the fitted dose curve at least 0.9, where 1 is the maximum; inactive = score below 0.9.

One may read the AC50 as the concentration at which the activity in the assay is half-maximal.

Chain of Broad substrate specificity ATP-binding cassette transporter ABCG2 (Homo sapiens) (Q9UNQ0 whole entry, looked up): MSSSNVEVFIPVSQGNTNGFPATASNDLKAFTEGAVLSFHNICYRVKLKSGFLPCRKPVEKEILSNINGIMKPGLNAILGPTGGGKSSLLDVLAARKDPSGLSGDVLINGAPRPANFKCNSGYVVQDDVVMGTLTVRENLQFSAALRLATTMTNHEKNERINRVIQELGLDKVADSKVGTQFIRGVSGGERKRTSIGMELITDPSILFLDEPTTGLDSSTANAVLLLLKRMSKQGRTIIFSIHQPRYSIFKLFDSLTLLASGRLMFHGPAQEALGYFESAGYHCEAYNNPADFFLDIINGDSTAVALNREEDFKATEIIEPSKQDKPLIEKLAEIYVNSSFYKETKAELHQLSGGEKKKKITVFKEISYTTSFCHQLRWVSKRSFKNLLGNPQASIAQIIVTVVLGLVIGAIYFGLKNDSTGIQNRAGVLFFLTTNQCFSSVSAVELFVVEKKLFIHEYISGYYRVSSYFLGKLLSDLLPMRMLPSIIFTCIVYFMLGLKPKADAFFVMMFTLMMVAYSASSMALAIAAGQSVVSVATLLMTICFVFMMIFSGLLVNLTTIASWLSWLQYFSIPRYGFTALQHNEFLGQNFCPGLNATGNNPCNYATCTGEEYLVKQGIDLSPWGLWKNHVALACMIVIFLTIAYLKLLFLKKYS

Consider `C/C=C/C=C/C(=O)O`, for which the molecule was called inactive in assay [1], in [2], in assay [3], in assay [4], in assay [6] and in [7]. Besides, the molecule was called inactive in assay [9], in assay [10], in assay [11], in assay [12], in [13] and in assay [14]. Moreover, the call in assay [15], in assay [16] and in assay [17] was inactive. The AC50 in [5] was 76.6 µM (active); in assay [8], 0.246 µM (active).
For `CN(C)C(=O)NC1(c2ccccc2)CCN(CCC[C@]2(c3ccc(Cl)c(Cl)c3)CCCN(C(=O)c3ccccc3)C2)CC1`, the AC50 in assay [1] is 18.4 µM (active); in assay [2] it was 22.7 µM (active); in assay [3], 18.8 µM (active); in assay [4], 18.8 µM (active); in assay [7], 18.7 µM (active); in assay [8], 12.5 µM (active). Also, the values for the AC50 in assay [11], in assay [13] and in assay [14] were 20.3 µM (active), 23.6 µM (active) and 19.4 µM (active), respectively. The result in assay [5], in assay [6], in [9], in [10], in [12] and in assay [15] was inactive. Further, the outcome in assay [16] and in assay [18] was inactive.
For the molecule `CC(C)c1cccc(C(C)C)c1NC(=O)NS(=O)(=O)c1cc(C(C)(C)O)co1`, the result in [1], in [2], in assay [3], in assay [4], in assay [5] and in [6] was inactive. In addition, the outcome in assay [7], in assay [8], in assay [9], in assay [11], in assay [12] and in assay [13] was inactive. The call in assay [16], in [17] and in [19] was inactive. In addition, the half-maximal activity concentration (AC50) in assay [10] was 6.65 µM (active); in [14] it was 3.34 µM (active); in assay [15], 12.6 µM (active).

These data come from PubChem BioAssay (EPA / NIEHS).
